Bioassay records deposited in PubChem by The Scripps Research Institute Molecular Screening Center.
Sampled rows, rich in hits. Any-hit rate of the full collection: about 3.5%.
TEAD-YAP block – TEAD-YAP interaction inhibition; HEK-TIYL cells, TEAD-Gal4/YAP UAS-luciferase luminescence; inhibition, % at 9.12 µM; 1.4% of 640,000 active; AID 1259422; in the data active = inhibition above about 32%;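 also: 0% = median of test compound wells and 100% = reference inhibitor wells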
GPR151 ag – activates the human receptor GPR151 | PathHunter beta-arrestin GPR151 cells, luminescence | activation, % at 11.2 µM | 1% of 650,000 active | AID 1508602; in the data active = activation above about 4.9%;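 also: 0% = median of compound wells and 100% = cells with positive control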
FBW7 act – human FBW7 E3 ligase activation, primary screen. Q969H0. AlphaScreen FBW7–phospho-cyclin E peptide binding, activator screen. normalized activity (activation), % at 26.1 µM. 0.13% of 650,000 active; in the data active = normalized activity above about 1.9%;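 also: purified mutant Fbw7 with reduced substrate affinity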
Target sequence (Q969H0 whole entry, looked up): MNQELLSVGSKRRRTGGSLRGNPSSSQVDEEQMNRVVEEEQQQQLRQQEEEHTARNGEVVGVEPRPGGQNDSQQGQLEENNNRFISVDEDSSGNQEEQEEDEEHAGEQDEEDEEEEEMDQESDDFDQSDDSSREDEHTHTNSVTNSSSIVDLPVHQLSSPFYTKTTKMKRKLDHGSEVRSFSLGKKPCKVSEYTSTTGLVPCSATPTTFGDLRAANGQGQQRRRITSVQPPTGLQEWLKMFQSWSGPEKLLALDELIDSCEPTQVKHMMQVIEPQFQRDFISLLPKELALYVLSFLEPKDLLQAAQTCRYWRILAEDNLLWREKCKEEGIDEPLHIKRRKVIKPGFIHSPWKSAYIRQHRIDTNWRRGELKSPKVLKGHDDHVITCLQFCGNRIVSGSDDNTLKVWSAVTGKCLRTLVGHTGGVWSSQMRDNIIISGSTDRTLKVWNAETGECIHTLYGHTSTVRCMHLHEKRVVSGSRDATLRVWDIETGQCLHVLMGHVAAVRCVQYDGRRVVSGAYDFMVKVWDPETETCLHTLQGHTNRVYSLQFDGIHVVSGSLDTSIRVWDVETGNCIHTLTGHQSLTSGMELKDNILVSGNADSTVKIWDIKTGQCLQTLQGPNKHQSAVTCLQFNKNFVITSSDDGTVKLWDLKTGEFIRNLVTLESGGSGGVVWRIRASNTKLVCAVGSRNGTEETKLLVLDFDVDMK
MITF inh – human MITF inhibition, primary screen; AlphaScreen MITF homodimerization, bead proximity signal; inhibition, % at 2.6 µM; O75030; 0.91% of 650,000 active; in the data active = inhibition above about 50%;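 also: 0% = vehicle wells with protein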
MITF inh conf – confirmation of human MITF inhibitors; shares compounds with MITF inh; inhibition, % at 2.6 µM; 16% of 4,700 active; AlphaScreen MITF homodimerization, biotin/His-MITF beads;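 active = inhibition above a cutoff derived from the DMSO control wells, cut at about 28% in these data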;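 also: 0% = MITF dimer wells with DMSO only; inhibitors lower the bead chemiluminescence by keeping MITF from dimerizing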
AlphaScreen DR – optically interferes with AlphaScreen signal in dose response | shares compounds with MITF inh | AlphaScreen optical interference counterscreen, cell-free | IC50, µM | 6% of 480 active | AID 1259373; call rule not given here
AS interf ctr – counter-screen: compounds optically interfering with AlphaScreen; LysRS AlphaScreen counterscreen, signal interference, triplicate; AID 1259376; shares compounds with MITF inh; inhibition, % at 2.6 µM; 7.6% of 4,700 active;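 active = inhibition above a cutoff derived from the DMSO control wells, cut at about 30% in these data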
An asterisk follows results filed as active; / = no result shown.

SMILES | TEAD-YAP block | GPR151 ag | FBW7 act | MITF inh | MITF inh conf | AS interf ctr | others
NC(=O)CSc1nnc2c3ccccc3n(CCc3ccccc3)c2n1 | -4.0 | 0.4 | 0.1 | 52.7* | 6.9 | -6.2
CC(C)CC(=O)Nc1ccc(Cl)c([N+](=O)[O-])c1 | 4.0 | 1.5 | 0.1 | 5.6 | / | /
O=C(NC1CC1)c1cnc2scc(-c3ccccc3Cl)n2c1=O | 8.0 | -0.2 | 0.3 | 10.6 | / | /
NC(=O)c1ccccc1Nc1ccnc(Nc2ccc(N3CCOCC3)cc2)c1 | 26.7 | 0.1 | -0.3 | -5.5 | / | /
Cc1cnc(NC(=O)CN2CCC(O)(c3ccccn3)CC2)s1 | 2.6 | 0.1 | -0.1 | -1.4 | / | /
COc1ccc(C(=O)N2CCC(N3CCCC3)CC2)cc1 | -0.5 | 3.8 | -0.1 | 30.5 | / | /
Cc1nc(C)n(-c2ccc(Nc3nccc(-c4cc(F)cc(N5CCCC5)c4)n3)cc2)n1 | 1.0 | -0.1 | 0.0 | -2.6 | / | /
CCC(C)C(=O)NCc1nnc2n1CCN(C/C=C/c1ccco1)CC2 (centres undefined) | 7.1 | 1.4 | 0.0 | 59.6* | 77.2* | -8.0 | AlphaScreen DR=>6.48
O=C(c1ccccc1)N1CCN(CC(O)COCc2ccccc2)CC1 (centres undefined) | -5.3 | 0.1 | -0.2 | 55.6* | 10.6 | 10.0
COCC(=O)N1CCCC(CNS(=O)(=O)c2ccc(OC)cc2)C1 (centres undefined) | 5.2 | -1.0 | 0.1 | -1.5 | / | /
CC1CN(CCOc2ccc(Br)cc2Cl)CC(C)O1 (centres undefined) | -12.3 | 0.5 | 0.1 | 51.3* | 0.2 | -4.1
COc1cccc(CN2CCN(Cc3ccc(C)cc3)CC2)c1OC | -3.6 | 0.1 | -0.2 | 75.8* | -1.2 | -2.3
COC(=O)/C=C1\S/C(=N\N=C\c2ccc(Cl)cc2)NC1=O | 6.3 | -1.1 | 0.1 | 12.4 | / | /
COc1cccc(CN2CCN(C(=O)c3cccc(OC)c3OC)CC2)c1 | 5.1 | -0.5 | -0.2 | 53.9* | 9.2 | 6.9
CC1=C(NCCc2ccccc2)CCC1=O | 6.0 | 0.7 | 0.8 | 60.7* | 14.4 | 8.8
COc1ccc(CN2CCCC(C(=O)NN)C2)cc1 (centres undefined) | 0.3 | -0.8 | -0.3 | 36.1 | / | /
CCCCN(CCCC)S(=O)(=O)c1ccc(C(=O)Nc2sc3c(c2C(=O)OCC)CCN(C(C)C)C3)cc1 | 8.0 | -0.5 | 0.2 | -10.3 | / | /
O=C(CN1CCC(Cn2cnc3ccccc32)CC1)N1CCC(Cc2ccccc2)CC1 | 60.9* | -0.7 | 0.0 | 73.5* | 8.4 | 9.9
COc1cccc(-c2noc(C3CC(=O)N(c4ccc(C)c(Cl)c4)C3)n2)c1OC (centres undefined) | 1.0 | -0.4 | 0.0 | 2.5 | / | /
Cc1ccccc1CN1CCN(S(=O)(=O)c2ccc(Cl)cc2)CC1 | -26.8 | -0.9 | -0.1 | 53.1* | 9.3 | 17.7
O=C(Cn1cnc2ccccc21)N1CCC(Cn2cccn2)CC1 | 12.4 | -1.6 | 0.0 | -7.3 | / | /
COCCCNCCCOc1ccc(C(C)C)c(C)c1 | -4.6 | -2.0 | -0.2 | 59.1* | 1.7 | 17.7
Cc1ncc2c(c1CNC(=O)Cc1cccs1)CCN(C(=O)C1(C)CCCCC1)C2 | 7.0 | -0.8 | -0.1 | 74.0* | 15.0 | 9.5
Cc1cccc(Cc2c(C)nc3c(C(=O)N4CCCC4)cnn3c2C)c1 | -6.2 | 1.9 | 0.1 | -1.3 | / | /
O=C(Nc1nnc(N2CCCC2)s1)Nc1ccccc1F | -73.7 | 0.1 | 0.2 | -2.6 | / | /
SMILES | TEAD-YAP block | GPR151 ag | FBW7 act | MITF inh | MITF inh conf | AS interf ctr | others
COC(=O)C1(C(F)(F)F)CC(C)=C(C)CN1S(C)(=O)=O (centres undefined) | -4.5 | -0.7 | -0.1 | -5.9 | / | /
CN1CCN(C(=O)c2ccc(-c3nc(NCCN4CCOCC4)c4ncn(-c5ccsc5)c4n3)cc2)CC1 | 23.1 | -2.1 | -0.1 | 16.0 | / | /
COC(=O)c1ccc(CN2CCC(Cn3cnc4ccccc43)CC2)cc1 | 15.6 | -0.9 | -0.4 | 81.7* | 7.2 | 19.7
N#Cc1c(SCC(=O)O)nc2c(c1-c1ccco1)CCC2 | -6.4 | 0.7 | -0.6 | 60.2* | 71.5* | 20.0 | AlphaScreen DR=>6.91
Cc1csc(NC(=O)CSc2nnc(-c3ccccn3)n2-c2ccc(Cl)cc2)n1 | 11.6 | 0.3 | -0.3 | 8.1 | / | /
Cc1ccc(N2C(=O)NC(=O)/C(=C\c3ccc(OCC(=O)O)c(Cl)c3)C2=O)cc1C | 1.5 | -1.0 | -0.3 | 8.4 | / | /
COc1ccc(CN2CCN(Cc3ccc4c(c3)OCO4)CC2)c(OC)c1OC | 5.8 | 1.3 | -0.1 | 79.0* | 9.5 | 15.5
O=C1OC(c2cccc(Cl)c2)=N/C1=C\c1cccc(Cl)c1 | -11.9 | -0.5 | 0.0 | -13.2 | / | /
